Compounds without any hit were thinned out: in the full panel of roughly 83,000, 20% have a hit.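 Testing used 96-well plates and a 48-hour single-concentration exposure. Example: -40 means 40% of the starting cells died.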 Unmarked numbers belong to inactive results. Calls of active or inactive are those of the source. Rule for the calls: active = growth percent below 10; inactive = the rest.
Legend:
Test in all cases: NCI-60 one-dose screen, 48 h (100 = growth as untreated, 0 = no growth, -100 = all killed)
Conditions in all cases: 10 µM
T-47D breast = tested on: T-47D breast
BT-549 breast = tested on: BT-549 breast
MDA-MB-435 melanoma = tested on: MDA-MB-435 melanoma
HCT-116 colon = tested on: HCT-116 colon
HCC-2998 colon = tested on: HCC-2998 colon
KM12 colon = tested on: KM12 colon
MCF7 breast = tested on: MCF7 breast
SW-620 colon = tested on: SW-620 colon

Row | SMILES | growth (T-47D breast) | growth (BT-549 breast) | growth (MDA-MB-435 melanoma) | growth (HCT-116 colon) | growth (HCC-2998 colon) | growth (KM12 colon) | growth (MCF7 breast) | growth (SW-620 colon)
1 | CC(=O)O[C@H]1CC[C@@]2(C)[C@@H](CC[C@@H]3[C@@H]2CC[C@]2(C)C=C(C=O)C[C@@H]32)C1 | 33.6% | 68.5% | 57.8% | -19.3% (active) | 92.5% | 107% |  | 
2 | Cc1ccc2nc3[nH]c(=O)[nH]c(=O)c3c(N)c2c1 | 85.1% | 99.8% | 91.5% | 80.6% | 95.9% | 91% | 89.3% | 
3 | CCCCCC(CCC)COC(=O)c1ccc(OC)cc1 (stereo not drawn) | 87.7% |  | 106% | 100% | 99.5% | 109% | 92.5% | 104%
4 | CCOC(=O)c1cc(-c2ccccc2)nc(N)n1 | 114% | 103% | 102% | 104% | 109% | 110% | 87.6% | 
5 | CCc1nn2c(-c3cc(OC)c(OC)c(OC)c3)c(-c3cc(OC)c(OC)c(OC)c3)nc2s1 | 81.4% | 89.6% | 83.4% | 71.8% | 102% | 100% |  | 
6 | CCC(CCNc1cc(OC)cc2cccnc12)CN1C(=O)c2ccccc2C1=O (stereo not drawn) | 32.7% |  | 107% | 99.5% | 105% | 99% | 31.1% | 135%
7 | Oc1[nH]c2ccccc2c1/C=c1/cc2c(c(-c3ccc(C(F)(F)F)cc3)n1)=Nc1ccccc1-2 | 37.5% |  | 4.17% (active) | 30% | 54.7% | 36.2% | 11.3% | 41.8%
8 | COc1ccc(C(C)=O)cc1N1C(=O)C2C(C1=O)C1(c3ccccc3)C(=O)C2(c2ccccc2)C(c2ccc(C)cc2)=C1c1ccc(C)cc1 (stereo not drawn) | 32.3% |  | 35.6% | 24.3% | 46.6% |  | 15.6% | 27.1%
9 | COc1ccc(-c2nsc3c2NC(=O)CC3c2cccc(Cl)c2)cc1 (stereo not drawn) | 35.3% |  | -12.2% (active) | 23.8% | 43.5% | 34.6% | 17% | 25.7%
10 | Cn1c(N)c(N=Cc2ccccc2)c(=O)n(C)c1=O | 108% |  | 114% | 92.8% | 104% | 115% | 103% | 107%
11 | O=C(O)CN1C(=O)C=CC1=O | 101% | 114% | 106% | 107% | 107% | 102% | 102% | 
12 | COc1cc(-c2cc(-c3cc(OC)c(OC)c(OC)c3)nc3nc(N)[nH]c(=O)c23)ccc1Oc1ccnc2cc(Cl)ccc12 | 30.3% | 34.9% | -57.6% (active) | 16.1% | 56.9% | 13.5% | 17.4% | 
13 | CCCc1ccnc(NS(=O)(=O)c2ccc(N)cc2)n1 | 64% |  | 77.9% | 66.1% | 86.9% | 74.9% | 49.2% | 99.5%
14 | CCCCCCCCCCCCCCCCCBr | 95.6% | 112% | 99.6% | 105% | 96.2% | 113% | 101% | 
15 | CC(C)/C=N/NC(N)=S | 45.6% | 105% | 86.4% | 8.16% (active) | 96.4% | 112% | 8.48% (active) | 
16 | C#CCNCCN1C(=O)c2ccc3c4c(ccc(c24)C1=O)C(=O)N(CCNCC#C)C3=O | 54.8% |  | -35.8% (active) | -10.7% (active) | 13.2% | 30.9% | 14.9% | 26.9%
17 | Nc1c(C(=O)Nc2ccccc2F)sc2nc3c(cc12)C(=O)CCC3 | 40.2% | 59.8% | -25.9% (active) | 32% | 43.8% | 24.6% | 22.9% | 
18 | CCN1CCOC1C(C)C (stereo not drawn) | 101% | 108% | 105% | 102% | 101% | 109% |  | 
19 | C=CCN1C(=O)/C(=C\c2ccc3c(c2)CCC3)SC1=S | 91.5% | 93.5% | 109% | 99.8% | 106% | 104% | 103% | 
20 | COC(=O)CCCCCCCCC(C)c1ccc(C(C)=O)cc1 (stereo not drawn) | 94.4% | 130% | 97.1% | 110% | 99.6% | 103% | 118% | 
21 | CC(C)C[C@H](NC(=O)Cn1ccc2ccccc2c1=O)B(O)O | 39.6% |  | 3.38% (active) | 32.3% | 72.2% | 93.4% | 31.4% | 42.8%
22 | Nc1cc(O)cc(O)c1 | 89% |  | 106% | 95.8% | 98.5% | 99.7% | 98.3% | 107%
23 | CCCCOCCOCCOCc1cc2c(cc1Br)OCO2 | 88% |  | 108% | 94.9% | 108% | 97.7% | 90.2% | 100%
24 | Cc1ccc(/C(CS(=O)(=O)c2ccc(C)cc2)=N\O)cc1 | 103% |  | 89% | 103% | 103% | 115% |  | 106%

Row | SMILES | growth (T-47D breast) | growth (BT-549 breast) | growth (MDA-MB-435 melanoma) | growth (HCT-116 colon) | growth (HCC-2998 colon) | growth (KM12 colon) | growth (MCF7 breast) | growth (SW-620 colon)
25 | Cn1cnc([N+](=O)[O-])c1Sc1nnc(-c2ccccc2)c(-c2ccccc2)n1 | 9.12% (active) |  | 42.1% | 32.8% | 96.8% | 92.5% | 61.9% | 48%
26 | COc1ccc(-c2nnc(N3CCN(C(=O)CN4CCN(c5ccc(Cl)cc5)CC4)CC3)nc2-c2ccc(OC)cc2)cc1 | 38.2% |  | 68% | 34.1% | 75.2% | 50.5% | 37.1% | 69.3%
27 | Fc1ccc(-c2cc(C(Cl)Cl)no2)cc1 | 110% |  | 97.3% | 90.3% | 107% | 94.4% | 88.7% | 92.1%
28 | Nc1nc(SCC#CCCl)c2[nH]cnc2n1 | 37.2% |  | 46.7% | 39% | 100% | 60.6% | 34.6% | 40.8%
29 | N#Cc1ccc(-n2cnc(NC(=O)[C@H]3CCN(C#N)C3)c2)cc1 | -9.28% (active) |  | 16.2% | 5.34% (active) | 38.5% | 8.31% (active) |  | 16.6%
30 | CCOc1ccc(-n2cc(-c3ccc(N(C)C)cc3)[n+]3c2CCCCC3)cc1 | 0.571% (active) |  | 15.1% | 0.582% (active) | 21.3% | 14.3% | 5.05% (active) | 19.1%
31 | CCOC(=O)c1c(C)n(-c2ccc(Cl)cc2)c2ccc(OC(=O)/C=C/c3ccccc3)cc12 |  | 82.2% | 9.43% (active) | 90.6% | 102% |  | 59.6% | 67%
32 | COc1cc(CSc2nc3ccc(Cl)cc3c(=O)n2-c2ccccc2)cc(OC)c1OC | 71% |  | 24.4% | 61.8% | 80% | 49.8% | 76.9% | 
33 | O=[N+]([O-])c1ccc(-c2nc(Cl)c3c(n2)CCCC3)o1 | 89.9% |  | 87.6% | 55.2% | 92.4% | 96.5% | 46.9% | 56.8%
34 | CCCCCCCCCCN=C(c1ccc(N(C)C)cc1)c1ccc(N(C)C)cc1 | 20.7% |  | -14.2% (active) | 15.3% | 52.6% | 27.8% | 11.9% | 
35 | CC(C)CCN(CCCNc1c2c(nc3cc(Cl)ccc13)CCCC2)CCC(C)C | 61.7% |  | 86.2% | 31.8% | 90.1% | 73.1% | 40% | 55.1%
36 | CC(C)C(C)C(N)C(=O)O (stereo not drawn) | 102% |  | 105% | 94.5% | 101% | 103% | 92.9% | 110%
37 | O=NN(CCCl)C(=O)Nc1ccc(NC(=O)N(CCCl)N=O)cc1 |  | 85.2% | 90.3% | 100% | 105% | 103% | 86.4% | 66.1%
38 | COc1ccc(-c2csc(NC(=O)CO[N+](=O)[O-])n2)cc1 | 57% |  | 106% | 102% | 105% | 95.8% | 92.6% | 103%
39 | O=C(COc1ccc(Cl)cc1Cl)Oc1coc(CSc2nc3ccccc3s2)cc1=O | 101% |  | 114% | 105% |  | 110% | 102% | 20.7%
40 | CCOc1nc(-c2ccccc2)cc2c(O)c(C(=O)N/N=C/c3ccc(OC)cc3)[nH]c(=O)c12 | 80.9% |  | 113% | 109% |  | 107% | 101% | 110%
41 | COc1cc(CSc2nc3ccc(C)cc3c(=O)n2-c2ccccc2)cc(OC)c1OC | 28.2% |  | -20% (active) | 26.6% | 49.7% | 25.3% | 19.9% | 29.7%
42 | O=C(c1ccccc1)C(Sc1ccccc1)c1ccccc1 (stereo not drawn) | 90.8% |  | 107% | 55.8% | 87.8% | 99.5% | 94% | 57.8%
43 | O=[N+]([O-])c1ccc(-c2nc(-c3ccccc3)c(-c3ccccc3)n2-c2ccccc2)cc1 | 21.6% |  | 36.5% | 33.2% | -36.9% (active) | 37% | 19.6% | 48.8%
44 | CCN(CCCNC(=O)Cc1cc(=O)oc2cc(N(C)C)ccc12)CCNc1ccnc2cc(Cl)ccc12 | 123% |  | 46.7% | 53.3% | 79.5% | 92.7% | 66% | 74.9%
45 | CC(=O)Nc1nc(C)c(C(=O)NNC=O)s1 | 127% |  | 107% | 121% | 79.4% | 105% | 92.4% | 101%
46 | O=S(=O)(NCCO)c1ccc(OCCOc2ccc(S(=O)(=O)NCCO)cc2)cc1 | 84.5% |  | 104% | 102% | 9.56% (active) | 104% | 96% | 101%
47 | CCOC(=O)[C@@H]1[C@H](c2ccccc2)[C@H]([N+](=O)[O-])[C@H](c2cn(-c3ccccc3)nc2C)N1Cc1ccccc1 | 44% |  | 92.3% | 37.5% | 94% | 88% | 67.6% | 73.1%

From PubChem BioAssay (NCI)
